Measurements reported in the supplement of paper PMC4840960.
Where a name gives a salt, the structure may show the parent alone. ± gives the standard deviation of the averaged measurements.

The molecules below were run on E18 rat cortical neuron-glia co-culture (assay: fiber score / MBP score (myelination specific beyond OL differentiation) (ratio); higher = more myelination-specific MBP alignment). Settings: 1 µM; treatment time: 8 days (DIV5-DIV13).
Method in brief: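 Reported values are fiber score (continuous MBP fiber length per Olig2+ nucleus) divided by MBP score (thresholded MBP area × intensity per Olig2+ nucleus). They come from primary E18 rat cortical co-cultures treated with library compounds at 1 or 5 µM in myelination medium from DIV5 to DIV13, then fixed in 4 % paraformaldehyde, immunostained for MBP and Olig2 with DAPI, and analysed over four 10X fields per well in duplicate wells.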
`CN1CC[C@]23c4c5ccc(O)c4O[C@H]2c2[nH]c4ccccc4c2C[C@@]3(O)[C@H]1C5` [Oxymorphindole] was tested, and the “fiber score / MBP score” value was 0.883. `Oc1ccc2c3c1O[C@H]1c4[nH]c5ccccc5c4C[C@@]4(O)[C@@H](C2)N(CC2CC2)CC[C@]314` [Naltrindole] was tested, and the “fiber score / MBP score” value was 0.716. `O=C1CN=C(c2ccccc2)c2cc([N+](=O)[O-])ccc2N1` [Nitrazepam] was tested, and the “fiber score / MBP score” value was 0.887. For `CN1[C@@H]2CC[C@H]1C[C@@H](OC(=O)[C@H](CO)c1ccccc1)C2` [Hyoscyamine], the “fiber score / MBP score” value was 0.631. With `c1ccc2c3c([nH]c2c1)CNCC3` [Tryptoline] the “fiber score / MBP score” value was 0.757. `FC(F)(F)c1cccc(N2CCNCC2)c1` [1-(3-trifluoromethylphenyl)piperazine hydrochloride (TFMPP)] was tested, and the “fiber score / MBP score” value was 0.633. In the case of `NC(=O)OCCCc1ccccc1` [Phenprobamate], the “fiber score / MBP score” value is reported as 0.695. `O=C1CC[C@@]2(O)[C@H]3Cc4ccc(O)c5c4[C@@]2(CCN3CC2CC2)[C@H]1O5` [Naltrexone] was tested, and the “fiber score / MBP score” value was 1.3. For `COc1cc(N)c(Cl)cc1C(=O)NC1CN2CCC1CC2` (stereo unspecified) [Zacopride], the “fiber score / MBP score” value was 0.703. For `COc1ccc2[nH]cc(C3=CCNCC3)c2c1`, the “fiber score / MBP score” value was 0.706. For `CC(O)(CS(=O)(=O)c1ccc(F)cc1)C(=O)Nc1ccc(C#N)c(C(F)(F)F)c1` (stereo unspecified) [Bicalutamide], the “fiber score / MBP score” value was 0.676. In the case of `O=c1c2ccccc2[se]n1-c1ccccc1` [Ebselen], the “fiber score / MBP score” value is reported as 2.01. For `CNC1=Nc2ccc(Cl)cc2C(c2ccccc2)=[N+]([O-])C1` [Chlordiazepoxide], the “fiber score / MBP score” value was 0.994. For `Oc1cc(Cl)ccc1Oc1ccc(Cl)cc1Cl` [Triclosan], the “fiber score / MBP score” value was 1.18. For `COc1ccc2c(c1)[C@]13CCCC[C@@H]1[C@H](C2)N(C)CC3` [Dextromethorphan], the “fiber score / MBP score” value was 1.19. For `Cc1ncc2n1-c1ccc(Cl)cc1C(c1ccccc1F)=NC2` [Midazolam], the “fiber score / MBP score” value was 0.908. `C=CCN1CC[C@]23c4c5ccc(O)c4O[C@H]2C(=O)CC[C@@]3(O)[C@H]1C5` [Naloxone] was tested, and the “fiber score / MBP score” value was 0.965. For `C#CCN(C)[C@H](C)Cc1ccccc1` [Selegiline], the “fiber score / MBP score” value was 0.779 ± 0.13. With `CN1CCN(C(=O)O[C@H]2c3nccnc3C(=O)N2c2ccc(Cl)cn2)CC1` [Eszopiclone] the “fiber score / MBP score” value was 0.461. For `C[C@]12Cc3c[nH]nc3C[C@@H]1CC[C@@H]1[C@@H]2CC[C@@]2(C)[C@H]1CC[C@]2(C)O` [Stanozolol], the “fiber score / MBP score” value was 0.697. `CS(=O)(=O)Nc1ccc(Cc2noc(-c3ccc4[nH]cc(CCN)c4c3)n2)cc1` was tested, and the “fiber score / MBP score” value was 0.563. For `NC1=NC(=O)C(c2ccccc2)O1` (stereo unspecified) [Pemoline], the “fiber score / MBP score” value was 0.628. For `CNC1CC(c2ccc(Cl)c(Cl)c2)c2ccccc21` (stereo unspecified) [Indatraline], the “fiber score / MBP score” value was 0.417. With `C[N+]1(CCC(C(N)=O)(c2ccccc2)c2ccccc2)CCCCC1` [Fenpiverinium] the “fiber score / MBP score” value was 1.01. In the case of `C[C@]12CCC(=O)C=C1CC[C@@H]1[C@@H]2CC[C@@]2(C)[C@H]1CC[C@]2(C)O` [Methyltestosterone], the “fiber score / MBP score” value is reported as 0.609. In the case of `CN1CC[C@]2(c3cccc(O)c3)Cc3nc4ccccc4cc3C[C@H]2C1`, the “fiber score / MBP score” value is reported as 0.572. For `CN1CC[C@@H](c2ccc(F)cc2)[C@H](COc2ccc3c(c2)OCO3)C1` [N-Methylparoxetine], the “fiber score / MBP score” value was 0.423. For `CCCCC/C=C\C/C=C\C/C=C\C/C=C\CCCC(=O)Nc1ccc(O)cc1`, the “fiber score / MBP score” value was 0.943.

Same assay, conditions: 5 µM; treatment time: 8 days (DIV5-DIV13)
With `Oc1ccc2c3c1O[C@H]1c4[nH]c5ccccc5c4C[C@@]4(O)[C@@H](C2)N(CC2CC2)CC[C@]314` [Naltrindole] the “fiber score / MBP score” value was 0.673. For `O=C1CN=C(c2ccccc2)c2cc([N+](=O)[O-])ccc2N1` [Nitrazepam], the “fiber score / MBP score” value was 0.996. In the case of `CN1[C@@H]2CC[C@H]1C[C@@H](OC(=O)[C@H](CO)c1ccccc1)C2` [Hyoscyamine], the “fiber score / MBP score” value is reported as 0.692. With `c1ccc2c3c([nH]c2c1)CNCC3` [Tryptoline] the “fiber score / MBP score” value was 0.905. In the case of `FC(F)(F)c1cccc(N2CCNCC2)c1` [1-(3-trifluoromethylphenyl)piperazine hydrochloride (TFMPP)], the “fiber score / MBP score” value is reported as 0.613. In the case of `NC(=O)OCCCc1ccccc1` [Phenprobamate], the “fiber score / MBP score” value is reported as 0.885. In the case of `O=C1CC[C@@]2(O)[C@H]3Cc4ccc(O)c5c4[C@@]2(CCN3CC2CC2)[C@H]1O5` [Naltrexone], the “fiber score / MBP score” value is reported as 0.956. In the case of `COc1cc(N)c(Cl)cc1C(=O)NC1CN2CCC1CC2` (stereo unspecified) [Zacopride], the “fiber score / MBP score” value is reported as 0.884. `COc1ccc2[nH]cc(C3=CCNCC3)c2c1` was tested, and the “fiber score / MBP score” value was 0.448. `CC(O)(CS(=O)(=O)c1ccc(F)cc1)C(=O)Nc1ccc(C#N)c(C(F)(F)F)c1` (stereo unspecified) [Bicalutamide] was tested, and the “fiber score / MBP score” value was 0.996. `CNC1=Nc2ccc(Cl)cc2C(c2ccccc2)=[N+]([O-])C1` [Chlordiazepoxide] was tested, and the “fiber score / MBP score” value was 0.605. With `COc1ccc2c(c1)[C@]13CCCC[C@@H]1[C@H](C2)N(C)CC3` [Dextromethorphan] the “fiber score / MBP score” value was 0.893. In the case of `Cc1ncc2n1-c1ccc(Cl)cc1C(c1ccccc1F)=NC2` [Midazolam], the “fiber score / MBP score” value is reported as 1.88. In the case of `C=CCN1CC[C@]23c4c5ccc(O)c4O[C@H]2C(=O)CC[C@@]3(O)[C@H]1C5` [Naloxone], the “fiber score / MBP score” value is reported as 1.09. For `C#CCN(C)[C@H](C)Cc1ccccc1` [Selegiline], the “fiber score / MBP score” value was 1.02 ± 0.14. `CN1CCN(C(=O)O[C@H]2c3nccnc3C(=O)N2c2ccc(Cl)cn2)CC1` [Eszopiclone] was tested, and the “fiber score / MBP score” value was 0.876. With `CS(=O)(=O)Nc1ccc(Cc2noc(-c3ccc4[nH]cc(CCN)c4c3)n2)cc1` the “fiber score / MBP score” value was 0.612. In the case of `NC1=NC(=O)C(c2ccccc2)O1` (stereo unspecified) [Pemoline], the “fiber score / MBP score” value is reported as 0.845. `C[N+]1(CCC(C(N)=O)(c2ccccc2)c2ccccc2)CCCCC1` [Fenpiverinium] was tested, and the “fiber score / MBP score” value was 1.19. In the case of `C[C@]12CCC(=O)C=C1CC[C@@H]1[C@@H]2CC[C@@]2(C)[C@H]1CC[C@]2(C)O` [Methyltestosterone], the “fiber score / MBP score” value is reported as 0.755. For `CN1CC[C@]2(c3cccc(O)c3)Cc3nc4ccccc4cc3C[C@H]2C1`, the “fiber score / MBP score” value was 0.822. For `CN1CC[C@@H](c2ccc(F)cc2)[C@H](COc2ccc3c(c2)OCO3)C1` [N-Methylparoxetine], the “fiber score / MBP score” value was 0.379. In the case of `CCCCC/C=C\C/C=C\C/C=C\C/C=C\CCCC(=O)Nc1ccc(O)cc1`, the “fiber score / MBP score” value is reported as 0.96.
